From PubChem BioAssay
The list is not random: actives were taken first. Their share in the collection is about 1.1%.
HTR5A inv ctr: HTR5A inverse agonists in luminescence cell assay, primary screen, counter-screen for OPRM1-OPRD1 heterodimer inverse agonist project, full-deck HTS. inhibition, % at 9.3 µM. AID 504634, 2011. HTR5A cell line, inverse agonism. hit rate 0.083% among 340,000. 5-hydroxytryptamine receptor 5A (Homo sapiens), P47898; in the data active means inhibition mostly above about 23%, no sharp cut-off; inactive means mostly below about 18%;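 further: 0% = cells with DMSO and 100% = no-cell wells with DMSO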
MOR-DOR inv ag: inverse agonists of MOR-DOR heterodimerization, primary screen, cell-based, luminescence | cell-based MOR-DOR heterodimer luminescence, inverse agonism | inhibition, % at 9.3 µM | hit rate 0.21% among 340,000; in the data active means inhibition above about 22%, passing the limit was not always enough;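 further: 0% = cells with DMSO and 100% = wells without cells with DMSO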
Target sequence (P35372 whole entry, looked up): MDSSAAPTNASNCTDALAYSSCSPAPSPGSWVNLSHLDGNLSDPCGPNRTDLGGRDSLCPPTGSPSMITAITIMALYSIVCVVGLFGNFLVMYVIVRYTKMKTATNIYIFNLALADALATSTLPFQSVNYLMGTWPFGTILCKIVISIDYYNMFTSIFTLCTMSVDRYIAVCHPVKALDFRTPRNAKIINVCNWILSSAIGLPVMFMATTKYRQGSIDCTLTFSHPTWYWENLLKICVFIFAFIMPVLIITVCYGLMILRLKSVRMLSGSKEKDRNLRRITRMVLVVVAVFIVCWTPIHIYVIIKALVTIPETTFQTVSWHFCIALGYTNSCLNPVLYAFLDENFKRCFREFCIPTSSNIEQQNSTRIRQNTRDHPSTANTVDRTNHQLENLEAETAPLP
Target sequence (P41143 whole entry, looked up): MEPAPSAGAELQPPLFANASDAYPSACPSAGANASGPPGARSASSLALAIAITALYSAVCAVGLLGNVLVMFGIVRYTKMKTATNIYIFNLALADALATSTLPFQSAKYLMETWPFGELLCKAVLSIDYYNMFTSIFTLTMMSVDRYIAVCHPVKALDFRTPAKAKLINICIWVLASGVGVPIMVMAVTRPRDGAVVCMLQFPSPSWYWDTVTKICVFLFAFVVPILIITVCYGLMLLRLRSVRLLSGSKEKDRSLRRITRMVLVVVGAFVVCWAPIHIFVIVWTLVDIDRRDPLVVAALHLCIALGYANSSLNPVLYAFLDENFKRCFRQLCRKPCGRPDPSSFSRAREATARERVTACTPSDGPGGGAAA
OPRM1-OPRD1 ag: agonists of OPRM1-OPRD1 heterodimerization, primary screen, cell-based, luminescence. Mu-type opioid receptor (Homo sapiens) + Delta-type opioid receptor (Homo sapiens), …. AID 504326, 2011. hit rate 0.3% among 340,000. activation, % at 9.3 µM. cells; in the data active means activation above about 18%;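 further: 0% = vehicle-treated cells and 100% = reference agonist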
HTR5A ag ctr: HTR5A agonists in luminescence cell assay, primary screen, counter-screen for OPRM1-OPRD1 heterodimer agonist project, full-deck HTS | 5-hydroxytryptamine receptor 5A (Homo sapiens), P47898 | activation, % at 9.3 µM | cell-based | hit rate 0.61% among 340,000; in the data active means activation mostly above about 9.5%, no sharp cut-off; inactive means mostly below about 7.6%;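 further: 0% = cells with vehicle only and 100% = reference agonist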
The depositor's hits bear a star.

SMILES	HTR5A inv ctr	MOR-DOR inv ag	OPRM1-OPRD1 ag	HTR5A ag ctr
N#C/C(=C\c1ccc(O)c(O)c1)C(=O)c1ccc(O)c(O)c1	-34.1	3.7	-0.7	9.6
O=C(Nc1ccccc1)C1=C[C@H](c2ccc(Br)cc2)C[C@H](OCc2ccc(CO)cc2)O1	-3.1	0.4	-0.1	-0.3
COc1cccc(/C=N/NC(=O)CCn2c3ccccc3c3ccccc32)c1	-21.4	-23.1	3.7	11.6*
O=c1[nH]cnc2c1c(-c1ccccc1)cn2-c1cccc(Cl)c1	-20.8	-28.0	5.4	10.0*
c1ccc2c(c1)CC/C2=N/Nc1nc2ccccc2[nH]1	-32.5	-30.6	6.5	11.7*
C#CCOCCOCCOCCNc1nc(N2CCOCC2)nc(N2CCN(C(=O)[C@H](CO)n3cc([C@@H](N)C(C)C)nn3)CC2)n1	12.3	2.8	-0.5	-4.8
CCOc1ccccc1N1CCN(S(=O)(=O)c2ccc(F)c(F)c2)CC1	-7.4	1.3	-0.3	-1.1
Cn1c(=O)cc(Cl)[nH]c1=O	-8.6	9.3	-1.6	3.3
c1ccc2c(c1)Oc1ccccc1S2	-52.3	16.8	-3.1	12.5*
Cc1ccc(C(=O)C(C)OC(=O)Cn2[nH]c(=O)c3ccccc3c2=O)cc1C (centres undefined)	-45.3	16.2	-2.8	12.4*
O=C(Nc1ccc(F)cc1)C(NC1CCCCC1)c1ccccc1 (centres undefined)	2.6	3.7	-0.8	-1.0
Cc1ccc(N2CC(C(=O)Nc3ccc4c(c3)OCO4)CC2=O)cc1C (centres undefined)	-7.0	3.8	-0.7	-2.6
Cc1ccc(-c2nnn(CC(=O)N(CC3CCCO3)C(C(=O)NC3CCCC3)c3ccc(O)cc3)n2)o1 (centres undefined)	-26.6	3.2	-0.6	9.4*
CCC(C)n1c(=O)c(C(=O)Nc2ccccc2S(N)(=O)=O)c(O)c2ccccc21 (centres undefined)	7.6	-25.2	4.2	9.0*
O=C(CCN=C1NS(=O)(=O)c2ccccc21)OCC(=O)c1ccccc1Cl	-0.3	19.8	-3.8	0.1
Nc1cc2nsnc2cc1Br	-33.7	-189.6	31.9*	13.3*
Cc1ccc(S(=O)(=O)CCc2ccccn2)cc1	-14.5	13.2	-2.1	5.2
CCN(CC(=O)Nc1ccc(NC(C)=O)cc1)C(=O)CCCc1c[nH]c2ccccc12	-2.3	3.1	-0.8	0.9
CCCC(=O)Nn1cnc2c(c1=O)C1(CCCC1)Cc1ccccc1-2	-50.6	9.4	-1.6	3.3
Cc1cc(C)cc(NC(=O)C(Nc2ccccc2)c2ccccc2)c1 (centres undefined)	-9.7	-50.7	10.9	12.4*
Nc1cccc(Nc2nc(OC(C(F)(F)F)C(F)(F)F)nc(OC(C(F)(F)F)C(F)(F)F)n2)c1	-10.3	-56.1	9.9	12.2*
CC(=O)Nc1ccc(NC(=O)CCCN2C(=O)c3ccccc3C2=O)cc1	-27.6	-8.7	1.7	9.8*
Cc1ccc(-c2csc(Cc3nc(-c4cc5ccccc5oc4=O)cs3)n2)cc1	2.5	-18.1	3.0	-1.1
Cc1ccc(S(=O)(=O)/N=C2\C=C(Nc3ccc(O)cc3)C(=O)c3ccccc32)cc1	-7.1	-64.5	16.4	0.2
C=CCN1C=CC(=O)[C@@H](OC(=O)Nc2ccc(Br)cc2)[C@H]1c1ccccc1Br	-5.5	-11.9	2.5	1.6
SMILES	HTR5A inv ctr	MOR-DOR inv ag	OPRM1-OPRD1 ag	HTR5A ag ctr
O=C(COC(=O)Cc1cccs1)Nc1ccc(OC(F)(F)F)cc1	10.0	-5.3	0.8	-3.8
O=C(Cc1ccccc1)NCCc1c[nH]c2ccccc12	-1.6	10.4	-2.0	-0.1
COC(=O)C1=C(O)CSC1=Nc1cccc(C(F)(F)F)c1	-0.8	12.9	-2.6	13.8*
O=C(Nc1ccc(N2CCN(C(=O)c3ccco3)CC2)c(Cl)c1)c1cc2ccccc2o1	16.1	-37.5	6.3	14.2*
NC(=O)c1ccccc1NC(=O)CS(=O)(=O)Cc1ccccc1	-8.9	-17.6	2.9	9.6*
CC(=O)N/C(=C\c1ccccc1)C(=O)OCc1cccc(S(=O)(=O)N(C)C)c1	-33.7	-2.1	0.5	9.4*
COc1ccc(OC)c(S(=O)(=O)N(C)CC(=O)N2CCN(c3ccc(F)cc3)CC2)c1	6.1	-2.9	0.5	-2.3
COc1cc2ncnc(NCc3cccc(F)c3F)c2cc1OC	-32.7	-9.3	2.0	9.2*
CC1(c2nnc(-c3ccncc3)o2)CC(c2cccc(Cl)c2)=NO1 (centres undefined)	-9.6	3.9	-0.7	0.5
CC(=O)c1sc2nc(SCC(=O)NCCc3ccccc3)[nH]c(=O)c2c1C	-27.1	23.4	-7.1	12.8*
CCCNC(=S)N1CCN(Cc2ccc3c(c2)OCO3)CC1	-28.5	-5.2	1.0	11.6*
O=C(CNCc1ccccc1)NCCCN1CCCC1=O	9.8	11.9	-2.5	-2.5
COC(=O)c1ccc(OCC(=O)NCCC2=CCCCC2)c(OC)c1	-6.5	9.9	-2.5	-3.3
O=C(O)COCC(=O)Nc1ccc(-n2cnnn2)cc1	-26.9	-5.5	1.1	10.9*
COc1cc(NC(C(=O)Nc2cccc(C(C)=O)c2)c2ccccc2)cc(OC)c1OC (centres undefined)	-23.3	-9.3	1.7	12.7*
Cc1ccc(CNC(=O)C2CCN(S(=O)(=O)c3ccc4c(c3)CC(C)N4C(=O)C3CCC3)CC2)o1 (centres undefined)	-5.6	11.2	-2.1	11.2*
CCOc1cc(C(=O)N/N=C/c2ccsc2)cc(OCC)c1OCC	0.9	12.5	-2.5	14.0*
COc1cc(C(=O)O)cc(NC(=O)c2ccco2)c1OC	-38.8	15.6	-2.9	12.3*
Cc1c(C(=O)NC2CCCCC2)sc2ncnc(N3CCN(c4ccccc4)CC3)c12	14.1	10.4	-2.0	11.3*
Cc1ccc(-n2[nH]c(C)c(C=Nc3ccc4[nH]c(=O)[nH]c4c3)c2=O)cc1C	-42.3	-114.5	24.9*	22.2*
O=C(Nc1ccccc1C(F)(F)F)NC1CCCCCCC1	-4.0	-9.8	1.8	5.0
COc1ccc(Oc2nccc(-c3ccccc3)c2C#N)cc1	-15.3	-0.2	0.0	11.4*
CC(=O)n1cc(N(C(=O)CCl)c2ccc(C)cc2)c2ccccc21	4.3	-339.0	66.2*	54.5*
O=C(CSC(=O)c1ccccc1)Nc1ccccc1F	1.9	5.6	-1.1	-0.5
Cc1[nH]c2ccccc2c1/C=N/Nc1nc(Nc2ccc(F)cc2)nc(N2CCOCC2)n1	5.0	-2.4	0.6	-0.6
CC(=O)c1ccc(NC(=O)CSc2ccsc2[N+](=O)[O-])cc1	-22.5	10.3	-2.1	9.4*
O=S(=O)(/N=C(/Nc1cccnc1)c1ccccc1)c1ccc(F)cc1F	-35.2	14.2	-3.6	14.1*
